Assay outcomes (PubChem)
This is a sample that favours compounds with a hit; in the whole collection about 5.9% have one here.
NR0B1 inh – inhibits human nuclear receptor DAX1 | P51843 | HEK293 Gal4-DAX1 luciferase reporter, luminescence | inhibition, % at 6.75 µM | 340,000 tested, 0.99% active;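 active means inhibition above the mean over all tested compounds plus 3 SD, cut at about 4.2% in these data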;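 further: 0% = DAX1-transfected cells with DMSO and 100% = empty-vector control cells with DMSO; inhibition shows as a rise in luminescence from relieved DAX1 repression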
HSF-1 act – increases HSF-1 driven luciferase reporter signal; activation, % at 9 µM; NIH3T3-HGL HSF-1 luciferase reporter, MG132, 8 h; 100% = twice DMSO control signal; 300,000 tested, 1.7% active;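 active means mean replicate activation of at least 50% with a set share of replicates each reaching 50%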;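 further: 0% = median of the neutral control wells and 100% = twice that signal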
HSP90 refold inh – inhibitors of HSP90 luciferase refolding in rabbit reticulocyte lysate; luciferase refolding luminescence, 3 h; inhibition, % at 5.6 µM; 290,000 tested, 0.91% active;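 active means inhibition above the screen-wide mean plus 3 SD, computed separately per campaign, cut at about 16% in these data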;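 further: 0% = DMSO wells and 100% = 60 µM geldanamycin wells; inhibitors lower the luminescence because luciferase stays unfolded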
GAA850 FXN act – increases GAA850 frataxin promoter reporter activity; HEK293 lucGAA850 FXN promoter luciferase reporter, 24 h; percent of 10 µM SAHA response; activation, % at 6 µM; 360,000 tested, 0.56% active; AID 540364;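 active means activation above the average of all compounds screened plus 3 SD, cutoff fixed separately per campaign, cut at about 7.5% in these data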;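 further: 0% = DMSO wells and 100% = 10 µM SAHA wells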
AHR act – human AHR activation | P35869 | AHR-responsive luciferase reporter cells, luminescence | activation, % at 5 µM | 320,000 tested, 2.5% active; in the data active means activation above about 47%;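 further: 0% = vehicle wells and 100% = reference agonist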
HSF1 inhib – HSF1 inhibition | activity change, negative = inhibition, % at 7.5 µM (by protocol) | NIH3T3-HGL HSE-luciferase, MG132-induced, luminescence 8 h; active compounds read low | AID 2098 | 300,000 tested, 0.77% active;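 active means more than half of replicate wells show activity change below -50%, luminescence cut by over half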;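 further: luciferase reports HSF-1 transcriptional activity via heat shock element; 0% = median of DMSO wells and -100% = zero luminescence signal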
* marks the source's active call; other numbers are inactive results; · = no result shown.

SMILES | NR0B1 inh | HSF-1 act | HSP90 refold inh | GAA850 FXN act | AHR act | HSF1 inhib
NC(=O)N=Nc1c(O)[nH]c2c(Br)cc(Br)cc12 | · | 43.6 | -3.9 | · | 50.3* | 2.8
CC(OC(=O)Cn1[nH]c(=O)c2ccccc2c1=O)C(=O)Nc1cccc(Cl)c1 (stereo unspecified) | 4.2* | 16.0 | · | -1.3 | 7.1 | 11.2
Cc1cc(/C(N)=N/OC(=O)c2ccc(Cl)cc2)no1 | · | 63.9* | 8.3 | 3.5 | -5.3 | 31.7
O=CNc1c(Br)cc2c(c1Br)Cc1cc(Br)ccc1-2 | 0.2 | · | · | -0.9 | · | ·
CC(C)N(C(=S)Nc1ccc(S(=O)(=O)N2CCOCC2)cc1)c1ccccc1 | · | · | · | 1.1 | -0.5 | ·
O=C(CCCC(=O)c1ccc(F)cc1)c1ccc(F)cc1 | 4.8* | 81.4* | 9.5 | 4.0 | 0.0 | 50.3
CCn1c(=O)cc(SCC(=O)Nc2ccc(Cl)cc2)c2ccccc21 | 2.4 | 97.0* | 0.4 | -0.2 | -1.1 | 32.1
O=[N+]([O-])c1ccc(S(=O)(=O)N/N=C/c2ccsc2)cc1 | 0.7 | 2.0 | -4.4 | 0.1 | · | 4.3
O=Nc1c2ccc[nH]c-2c2ccc([N+](=O)[O-])cc12 | -0.8 | 9.2 | 1.6 | -1.6 | 2.7 | -2.4
O=[N+]([O-])c1ccc(O)c(/C=N/n2cnc3ccccc32)c1 | -0.3 | 13.5 | 0.1 | -2.9 | 56.1* | 15.0
Cc1cc(-c2ccc(C(C)C)c(S(=O)(=O)NCc3ccco3)c2)on1 | 0.0 | 8.3 | -1.4 | 2.9 | 9.1 | -2.1
Cn1c2ccccc2c2ncn(CCCN3CCOCC3)c(=O)c21 | 1.7 | -11.9 | 2.6 | -0.7 | 50.4* | 0.1
Cc1ccc(S(=O)(=O)N2C[C@H]3N(C(=O)OC(C)C)N(C(=O)OC(C)C)C[C@H](OC(=O)NCc4ccco4)[C@@]3(O)C2)cc1 | 0.6 | · | · | -6.7 | · | ·
CC(=C/c1ccccc1)/C=N/NC(=O)c1ccc2nc[nH]c2c1 | -0.9 | -0.4 | -4.4 | 3.6 | 5.8 | 6.6
Cc1ccccc1N=Nc1ccc(O)c2ncccc12 | 0.0 | 89.4* | -0.7 | 2.2 | 2.5 | 66.2
CCNc1oc(-c2cccc3ccccc23)nc1C#N | 2.9 | 43.8 | -2.6 | 7.0 | 2.7 | 26.2
O=C(Nc1ccc2c(c1)OCO2)N1CCCC1 | 0.5 | 9.6 | -0.2 | 1.2 | 69.9* | 3.6
CC(C)(C)N1CC(OC(N)=O)C1 | 2.2 | -10.5 | 7.7 | 1.4 | 2.0 | -7.8
Cc1cc2c(NC(=O)Nc3ccc(C(F)(F)F)cc3)cccc2nn1 | 2.1 | 4.3 | 0.7 | 1.9 | 54.7* | -5.9
CCOc1ccc(NC(=O)C(CC)n2nc(C)c3c(C)n(-c4ccccc4)nc3c2=O)cc1 (stereo unspecified) | -0.2 | -0.8 | -1.1 | -1.2 | 0.9 | -1.3
CC(C)[C@H](NC(N)=O)C(=O)Nc1cccc(S(=O)(=O)NC2=NCCCCC2)c1 | 1.6 | · | · | 0.8 | · | ·
Cc1cc(C(=O)c2ccc(C(C)(C)C)cc2)c(NC(=O)CCl)s1 | 0.0 | 94.0* | -1.9 | 3.1 | 8.9 | 43.9
COCCN1CC(=O)N2C(c3cccc(OC)c3)c3[nH]c4ccccc4c3C[C@H]2C1=O (stereo partly specified) | 2.2 | 18.3 | -0.5 | -0.6 | 10.3 | 2.6
S=c1nc(-c2ccccc2)[nH]n1-c1ccccc1 | 0.0 | 42.5 | 2.4 | 3.7 | 108.2* | 23.7
CC(C)Oc1ccc(S(=O)(=O)N2CCOCC2)cc1NC(=O)c1cccc(S(=O)(=O)N2CCCC2)c1 | -1.0 | · | · | 0.5 | · | ·
SMILES | NR0B1 inh | HSF-1 act | HSP90 refold inh | GAA850 FXN act | AHR act | HSF1 inhib
Cc1occc1-c1nnc(SCC(=O)Nc2ccccc2)n1C | 0.2 | -85.2 | -3.3 | -1.9 | -3.8 | -81.8*
COc1ccc(-c2nnc3sc(-c4ccco4)nn23)cc1OC | -1.1 | 7.7 | 1.6 | 3.4 | -5.3 | -2.9
ClC(Cl)(Cl)c1nc(N/N=C/c2ccncc2)c2ccccc2n1 | 0.3 | 9.1 | 4.2 | 3.0 | 66.6* | 1.5
Nc1ncc(Br)cc1S(=O)(=O)Nc1ccccc1F | -0.2 | 0.1 | -4.8 | -0.6 | 0.6 | -5.2
CC(=O)Nc1ccc(N(C(=O)CNC(=O)c2ccco2)C(C(=O)NCc2ccco2)c2ccccc2F)cc1 (stereo unspecified) | 0.7 | -5.3 | 3.1 | 0.3 | -0.1 | -1.6
CCCOc1ccc(-c2cc(C(=O)NCC3CCCO3)c3ccccc3n2)cc1 (stereo unspecified) | -1.8 | 24.2 | 1.7 | 3.3 | 51.1* | 3.3
O=C(NCc1cc2ccccc2[nH]1)c1ccccc1F | 1.2 | 39.3 | -1.9 | 2.8 | 47.6* | 11.9
CCOc1ccc(C2c3[nH]c4ccccc4c3CCN2C(=O)Cn2cncn2)cc1 (stereo unspecified) | -0.7 | · | -2.8 | -2.0 | 67.7* | ·
COc1ccc2c(c1)c(=O)oc1cc(OCC(=O)NC3CC3)ccc12 | 0.5 | 12.6 | 0.1 | 2.3 | 7.5 | -1.4
COC(CNC(=O)C(=O)NCC1OCCN1S(=O)(=O)c1ccccc1)OC (stereo unspecified) | 1.0 | 2.8 | 0.2 | -1.4 | 0.5 | -7.6
Cc1ccc(C(=O)O)cc1-n1c(C)cc(C=O)c1C | 1.6 | -4.9 | 0.1 | 1.8 | 0.2 | -4.6
Nc1c2c(nc3c1CCCC3)CCCC2 (tested in a mixture with another compound) | 0.4 | 2.4 | 2.5 | 2.1 | 9.0 | -7.3
CC(C)=C(NC(=O)c1ccccc1)C(=O)N/N=C/c1ccc(O)cc1 | 0.1 | 15.5 | 1.0 | -2.1 | 5.4 | 6.7
CCn1c(Cl)c(C=O)s/c1=N\S(=O)(=O)c1ccccc1 | -6.7 | 113.2* | 2.7 | -15.9 | -0.9 | 77.5
COC(=O)[C@H](Cc1ccccc1)NC(=O)C1(OC(C)=O)CC(OC(C)=O)C(OC(C)=O)C(OC(C)=O)C1 (stereo partly specified) | 0.5 | -16.5 | 2.1 | 2.0 | 0.9 | 1.8
Cc1nc(N2CCN(C)CC2)c2sc(=S)n(-c3ccccc3)c2n1 | 1.6 | 13.2 | -0.8 | 0.1 | 0.6 | 7.4
Cc1cc(OCC(=O)NCC(c2ccc(F)cc2)N2CCOCC2)ccc1Cl (stereo unspecified) | 0.0 | · | · | -0.1 | 2.4 | ·
CSCCC(NC(=O)c1ccc(Cl)cc1)C(=O)OCC(=O)Nc1cc(Cl)ccc1C#N (stereo unspecified) | 0.4 | 17.2 | -1.1 | 2.2 | 56.1* | -1.9
CC1(C)C/C(=N\O)C(C(O)c2cccc([N+](=O)[O-])c2)C(C)(C)N1 (stereo unspecified) | 6.2* | 10.5 | 7.2 | 1.1 | -2.3 | -6.4
Cc1cccc(N(CC(=O)Nc2ccccc2-c2ccccc2)S(=O)(=O)c2ccccc2)c1C | -0.9 | 53.4* | 8.6 | 1.0 | 2.8 | 17.6
O=C(Cn1cnc2ccccc21)N/N=C/c1ccccc1 | 0.2 | -8.0 | 1.6 | -1.7 | 9.0 | -3.8
CCN(CC)CCn1c(C)nc2ccccc21 | 4.3* | -1.5 | -2.6 | 1.4 | -0.1 | -7.0
COc1cccc(CNC(=O)CN(C)S(=O)(=O)c2ccc(Br)s2)c1 | 10.4* | 8.1 | -1.1 | 0.0 | 0.8 | -2.3
COc1ccccc1C(=O)C1CCCN(C(=O)c2cn3cc(Cl)ccc3n2)C1 (stereo unspecified) | 0.2 | · | -1.4 | 0.9 | 1.0 | ·
Cn1c(=O)[nH]c2c(c1=O)CCO2 | 0.5 | · | · | -0.7 | · | ·
Cc1ccc(O)c(N)c1 | 0.7 | · | · | 5.7 | 42.3 | ·
